Out of some 300,000 compounds screened, about 37,000 (12%) were called active. Cut-off read from the data, not from the text of the source: active = max response mostly above about 13% (no sharp cut-off); inactive = mostly below about 14%. For the sample, actives were picked, then their nearest neighbours and some compounds at random.
assay: Cycloheximide Counterscreen for Small Molecule Inhibitors of Shiga Toxin; conditions: cell reporter, cycloheximide protein synthesis inhibition counterscreen; active compounds read high; note: read at 38.3 µM for the half of the compounds with a filed dose; 0% is about no effect

Compound	max response
Cn1c(=O)c2ccccc2n(CC(=O)Nc2ccc3c(c2)OCCO3)c1=O	-8.73% (inactive)
COc1ccc(CN2CCNC(=O)C2CC(=O)NCc2cn[nH]c2-c2ccccc2)c(F)c1 (configuration not stated)	-3.59% (inactive)
O=C(NCc1ccccc1)C1CCN(C(=O)Cc2ccccc2)CC1	-1.63% (inactive)
CSCCC(NC(=O)c1cc([N+](=O)[O-])cc([N+](=O)[O-])c1)c1nc2ccccc2[nH]1 (configuration not stated)	-1.41% (inactive)
Cc1cc(C)nc(-n2nc(C)cc2NC(=O)c2ccc(F)cc2F)n1	-3.69% (inactive)
N[C@@H](Cc1c[nH]c2ccccc12)c1nnc(SCc2c(F)cccc2Cl)o1	-4% (inactive)
COc1ccc(/C=C/C(=O)Nc2c(C)nn(C)c2C)cc1COc1ccc(Br)cc1	-4.32% (inactive)
CCc1nc2ccc(C(=O)N3CCN(c4cccc(Cl)c4)CC3)cc2nc1CC	-0.581% (inactive)
Cc1cc(Oc2ccc(Cl)cc2)nc(SCC(=O)c2ccccc2)n1	0.695% (inactive)
CC1CCc2c(sc3nc4n(c(=O)c23)CCS4)C1 (configuration not stated)	31.9% (inactive)
CCc1ccc(NC(=O)Nc2ccncc2)cc1	28.8% (active)
CC1CCN(C(=O)c2ccccc2NC(=O)Cc2ccccc2)CC1	18.5% (inactive)
CC(=O)Nc1ccc(-c2cn3cccnc3n2)cc1	25.4% (active)
COC(=O)c1cccc(N(C(=O)CNC(=O)c2cccs2)C(C(=O)NCC2CCCO2)c2ccc(OC)c(OC)c2)c1 (configuration not stated)	-3.34% (inactive)
O=S(=O)(c1ccc(Cl)cc1)N1CCCN(c2ccc(C(F)(F)F)cn2)CC1	-1.58% (inactive)
CC(=O)NCC(=O)N1CCC(n2nccc2NC(=O)CCCc2ccccc2)CC1	26.3% (active)
COc1ccc(CNC(=O)c2nnn(CC(=O)Nc3cc(C)cc(C)c3)c2N)cc1	-2.25% (inactive)
O=C(CN1C(=O)NC2(CCCCC2)C1=O)NCCc1c[nH]c2ccccc12	-0.529% (inactive)
COc1ccc(C2/C(=C(/O)c3ccccc3)C(=O)C(=O)N2C)c(OC)c1 (configuration not stated)	5.88% (inactive)
CC1=C(C)CC(C(=O)NNC(=O)c2csc3c2CCC(C(C)(C)C)C3)C(C(=O)O)C1 (configuration not stated)	-0.879% (inactive)
O=C1c2ccccc2C(=O)N1CCC(c1ccccc1)c1ccco1 (configuration not stated)	24.4% (active)
CSc1ncccc1C(=O)Nc1nc2ccc(F)cc2s1	53.4% (active)
CCOC(=O)c1ccc(NC(=S)Nc2cc(C)cc(C)n2)cc1	-2.45% (inactive)
Cc1cc(-c2ccc(C)c(S(=O)(=O)NC(C)Cc3ccco3)c2)on1 (configuration not stated)	17.2% (inactive)
C=CCSc1nnc(NC(=O)c2ccc(NC(C)=O)cc2)s1	14.5% (active)
O=C(NNC(=O)C1CCN(c2ncccn2)CC1)c1ccccc1	-2.14% (inactive)
CN(c1cccc(NC(=O)c2ccc(CN3CCc4ccccc4C3)cc2)c1)S(C)(=O)=O	-1.55% (inactive)
